The values below come from article PMC7862700, “An all-to-all approach to the identification of sequence-specific readers for epigenetic DNA modifications on cytosine”.

Holding throughout (assay): DAPPL (digital affinity profiling via proximity ligation, sequencing); 10 mM Tris-HCl pH 7.5, 50 mM NaCl, 1 mM DTT, 4% glycerol, room temperature, 30 min; GST-TFs on glutathione beads, 16-mer random dsDNA library, 0.1% formaldehyde crosslink after washing; high values mean tight binding
What all share (details): protein: recombinant; tags: N-terminal GST; dsDNA, one strand shown

One experiment deals with T1, FLI1 (Homo sapiens, UniProt Q01543 1-452).
T1 sequence: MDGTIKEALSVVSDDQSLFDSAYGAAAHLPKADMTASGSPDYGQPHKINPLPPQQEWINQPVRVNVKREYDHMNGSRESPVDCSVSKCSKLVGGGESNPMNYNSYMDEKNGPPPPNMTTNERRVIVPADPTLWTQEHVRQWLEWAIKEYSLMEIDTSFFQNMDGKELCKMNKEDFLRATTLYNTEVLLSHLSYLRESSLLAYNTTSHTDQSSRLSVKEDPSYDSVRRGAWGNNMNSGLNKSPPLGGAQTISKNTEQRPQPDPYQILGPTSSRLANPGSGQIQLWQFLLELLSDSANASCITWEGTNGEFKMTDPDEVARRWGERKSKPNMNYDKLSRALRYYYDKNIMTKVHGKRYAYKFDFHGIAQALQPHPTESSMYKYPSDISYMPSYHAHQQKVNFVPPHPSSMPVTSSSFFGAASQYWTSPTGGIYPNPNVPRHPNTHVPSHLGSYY
The essentials:
(§1)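 Pools were built from human transcription factors expressed in yeast as GST fusions, captured on glutathione beads and DNA-barcoded, along with a tag-only sample. Incubation with 200 nmole of a 16-mer random double-stranded DNA library lasted 30 min at room temperature in Tris/NaCl/DTT/glycerol buffer, and was followed by washing, 0.1% formaldehyde crosslinking, proximity ligation, PCR amplification and Illumina NextSeq500 sequencing. Binding signal is the quotient of each hexamer's read frequency for a factor and its frequency for the tag-only sample.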

For the next experiment, the target named is T2, ELK1 (Homo sapiens, UniProt P19419 1-428).
T2 sequence: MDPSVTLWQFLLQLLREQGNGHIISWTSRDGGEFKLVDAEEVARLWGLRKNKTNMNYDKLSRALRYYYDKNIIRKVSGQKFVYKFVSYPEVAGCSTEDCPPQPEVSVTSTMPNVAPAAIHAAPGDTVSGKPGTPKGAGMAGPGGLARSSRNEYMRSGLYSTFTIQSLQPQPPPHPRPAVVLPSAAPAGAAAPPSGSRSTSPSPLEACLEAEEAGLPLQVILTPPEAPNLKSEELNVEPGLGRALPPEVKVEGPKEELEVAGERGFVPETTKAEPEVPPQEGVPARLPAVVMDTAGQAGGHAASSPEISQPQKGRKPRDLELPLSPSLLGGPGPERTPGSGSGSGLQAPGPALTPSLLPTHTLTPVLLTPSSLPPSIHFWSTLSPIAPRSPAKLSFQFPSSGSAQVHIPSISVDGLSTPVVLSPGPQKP
The essentials:
as §1

The target of the next experiment is T3, GABPA (Homo sapiens, UniProt Q06546 1-454).
T3 sequence: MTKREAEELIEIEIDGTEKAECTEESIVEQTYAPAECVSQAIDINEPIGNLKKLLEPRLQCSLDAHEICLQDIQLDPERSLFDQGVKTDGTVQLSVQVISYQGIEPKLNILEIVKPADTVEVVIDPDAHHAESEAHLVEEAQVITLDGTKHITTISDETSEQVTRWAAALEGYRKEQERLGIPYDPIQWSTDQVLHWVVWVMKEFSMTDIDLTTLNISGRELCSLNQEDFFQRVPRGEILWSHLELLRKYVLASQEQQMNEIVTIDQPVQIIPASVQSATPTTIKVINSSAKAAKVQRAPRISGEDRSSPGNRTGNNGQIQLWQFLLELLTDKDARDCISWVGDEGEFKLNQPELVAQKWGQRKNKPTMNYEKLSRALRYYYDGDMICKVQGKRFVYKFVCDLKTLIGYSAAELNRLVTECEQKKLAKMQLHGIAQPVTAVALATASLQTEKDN
The essentials: as §1

In the next experiment the target is T4, ERG (Homo sapiens, UniProt P11308 1-479).
T4 sequence: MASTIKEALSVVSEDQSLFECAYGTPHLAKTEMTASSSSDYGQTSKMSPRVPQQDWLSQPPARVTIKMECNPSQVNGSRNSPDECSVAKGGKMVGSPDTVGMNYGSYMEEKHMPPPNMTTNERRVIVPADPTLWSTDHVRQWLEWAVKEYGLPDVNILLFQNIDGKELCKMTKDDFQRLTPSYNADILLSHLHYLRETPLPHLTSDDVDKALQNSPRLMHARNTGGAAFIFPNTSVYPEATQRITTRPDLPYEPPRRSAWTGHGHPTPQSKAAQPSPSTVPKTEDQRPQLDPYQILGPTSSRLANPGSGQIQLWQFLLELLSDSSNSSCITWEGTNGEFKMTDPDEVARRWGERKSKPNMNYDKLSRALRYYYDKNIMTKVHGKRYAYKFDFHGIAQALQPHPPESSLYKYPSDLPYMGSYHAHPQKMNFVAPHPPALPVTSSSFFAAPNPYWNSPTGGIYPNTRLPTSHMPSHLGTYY
The essentials: as §1

The next experiment has as its target ELF1 (Homo sapiens, UniProt P32519 1-619). The essentials: as §1
The next experiment has as its target T5, EHF (Homo sapiens, UniProt Q9NZC4 1-300).
T5 sequence: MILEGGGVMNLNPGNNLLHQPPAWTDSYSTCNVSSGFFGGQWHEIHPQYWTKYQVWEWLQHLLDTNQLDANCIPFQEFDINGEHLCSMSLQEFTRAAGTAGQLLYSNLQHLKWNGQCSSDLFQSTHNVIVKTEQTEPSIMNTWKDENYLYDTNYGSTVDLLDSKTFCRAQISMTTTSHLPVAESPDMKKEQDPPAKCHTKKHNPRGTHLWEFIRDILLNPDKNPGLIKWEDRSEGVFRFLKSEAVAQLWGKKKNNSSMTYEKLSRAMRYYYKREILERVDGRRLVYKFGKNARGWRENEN
The essentials: as §1

The next experiment concerns the target SPI1 (Homo sapiens, UniProt P17947 1-270). The essentials:
as §1

A further experiment has as its target SPIB (Homo sapiens, UniProt Q01892 1-262). The essentials: as §1
The target in another experiment is T6, ELK3 (Homo sapiens, UniProt P41970 1-407).
T6 sequence: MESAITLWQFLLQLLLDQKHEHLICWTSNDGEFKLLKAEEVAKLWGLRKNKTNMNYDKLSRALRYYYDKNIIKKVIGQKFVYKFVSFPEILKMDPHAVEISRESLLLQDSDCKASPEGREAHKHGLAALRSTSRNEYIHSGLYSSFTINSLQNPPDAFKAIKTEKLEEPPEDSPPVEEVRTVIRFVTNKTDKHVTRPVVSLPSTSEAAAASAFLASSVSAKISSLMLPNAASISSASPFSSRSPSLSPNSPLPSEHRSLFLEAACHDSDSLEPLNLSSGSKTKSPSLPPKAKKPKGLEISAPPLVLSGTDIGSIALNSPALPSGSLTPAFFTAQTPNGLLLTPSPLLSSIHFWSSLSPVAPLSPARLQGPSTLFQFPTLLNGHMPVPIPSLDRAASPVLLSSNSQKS
The essentials: as §1

Sequence of SPIB (Q01892 whole entry): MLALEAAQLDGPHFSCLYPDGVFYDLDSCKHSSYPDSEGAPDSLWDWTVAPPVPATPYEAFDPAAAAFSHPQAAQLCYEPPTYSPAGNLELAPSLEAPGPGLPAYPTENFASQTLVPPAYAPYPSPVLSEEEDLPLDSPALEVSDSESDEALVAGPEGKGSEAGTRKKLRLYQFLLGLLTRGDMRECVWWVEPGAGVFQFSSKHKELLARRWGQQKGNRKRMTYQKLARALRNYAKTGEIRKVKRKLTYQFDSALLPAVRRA
Sequence of ELF1 (P32519 whole entry): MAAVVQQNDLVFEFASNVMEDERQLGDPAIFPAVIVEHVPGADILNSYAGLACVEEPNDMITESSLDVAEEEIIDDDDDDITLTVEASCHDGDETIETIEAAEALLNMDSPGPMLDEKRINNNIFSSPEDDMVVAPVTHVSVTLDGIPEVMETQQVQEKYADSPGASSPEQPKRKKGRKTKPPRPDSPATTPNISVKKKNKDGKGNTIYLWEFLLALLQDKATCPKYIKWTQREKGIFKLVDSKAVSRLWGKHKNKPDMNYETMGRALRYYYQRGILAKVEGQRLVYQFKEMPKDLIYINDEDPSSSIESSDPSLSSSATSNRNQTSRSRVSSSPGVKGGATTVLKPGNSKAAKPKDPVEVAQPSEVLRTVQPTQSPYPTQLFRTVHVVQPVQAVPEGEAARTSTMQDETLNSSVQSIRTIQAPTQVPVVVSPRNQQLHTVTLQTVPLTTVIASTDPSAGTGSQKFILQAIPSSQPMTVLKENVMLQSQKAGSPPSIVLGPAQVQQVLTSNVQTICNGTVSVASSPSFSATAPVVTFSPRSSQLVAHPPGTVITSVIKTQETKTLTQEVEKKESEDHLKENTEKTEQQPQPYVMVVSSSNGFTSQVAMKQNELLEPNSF

Take ACCGCC: the binding signal is 1.38 fold enrichment (6-mer frequency, TF over GST control) with FLI1; 1.23 fold enrichment (6-mer frequency, TF over GST control) with ELK1; 1.35 fold enrichment (6-mer frequency, TF over GST control) in the experiment with GABPA; 1.27 fold enrichment (6-mer frequency, TF over GST control) with ERG; 1.29 fold enrichment (6-mer frequency, TF over GST control) with ELF1; 1.36 fold enrichment (6-mer frequency, TF over GST control) in the experiment with EHF. Moreover, the binding signal in the experiment with SPI1 is 1.19 fold enrichment (6-mer frequency, TF over GST control); with SPIB, 1.13 fold enrichment (6-mer frequency, TF over GST control); with ELK3 it was 1.3 fold enrichment (6-mer frequency, TF over GST control).
Consider CGTCTT, for which the binding signal in the experiment with FLI1 is 1.46 fold enrichment (6-mer frequency, TF over GST control); in the experiment with ELK1, 1.43 fold enrichment (6-mer frequency, TF over GST control); with GABPA, 1.33 fold enrichment (6-mer frequency, TF over GST control); with ERG it was 1.37 fold enrichment (6-mer frequency, TF over GST control); with ELF1, 1.35 fold enrichment (6-mer frequency, TF over GST control); with EHF it was 1.41 fold enrichment (6-mer frequency, TF over GST control). The binding signal with SPI1 is 1.45 fold enrichment (6-mer frequency, TF over GST control); with SPIB, 1.5 fold enrichment (6-mer frequency, TF over GST control); with ELK3 it was 1.28 fold enrichment (6-mer frequency, TF over GST control).
Take CTCAGT: the binding signal with FLI1 is 1.16 fold enrichment (6-mer frequency, TF over GST control); with ELK1 it was 1.21 fold enrichment (6-mer frequency, TF over GST control); in the experiment with GABPA, 1.2 fold enrichment (6-mer frequency, TF over GST control); with ERG, 1.13 fold enrichment (6-mer frequency, TF over GST control); in the experiment with ELF1, 1.22 fold enrichment (6-mer frequency, TF over GST control); in the experiment with EHF it was 1.06 fold enrichment (6-mer frequency, TF over GST control). Further, the binding signal in the experiment with SPI1 was 1.18 fold enrichment (6-mer frequency, TF over GST control); with SPIB, 1.14 fold enrichment (6-mer frequency, TF over GST control); with ELK3, 1.24 fold enrichment (6-mer frequency, TF over GST control).
TGACCA: the binding signal was 1.25 fold enrichment (6-mer frequency, TF over GST control) in the experiment with FLI1; 1.32 fold enrichment (6-mer frequency, TF over GST control) with ELK1; 1.33 fold enrichment (6-mer frequency, TF over GST control) with GABPA; 1.15 fold enrichment (6-mer frequency, TF over GST control) with ERG; 1.29 fold enrichment (6-mer frequency, TF over GST control) in the experiment with ELF1; 1.33 fold enrichment (6-mer frequency, TF over GST control) with EHF. Further, the binding signal was 1.25 fold enrichment (6-mer frequency, TF over GST control) in the experiment with SPI1; 1.21 fold enrichment (6-mer frequency, TF over GST control) with SPIB; 1.45 fold enrichment (6-mer frequency, TF over GST control) with ELK3.
As to ACCACT, the binding signal with FLI1 was 1.28 fold enrichment (6-mer frequency, TF over GST control); with ELK1, 1.22 fold enrichment (6-mer frequency, TF over GST control); in the experiment with GABPA, 1.35 fold enrichment (6-mer frequency, TF over GST control); with ERG, 1.27 fold enrichment (6-mer frequency, TF over GST control); with ELF1, 1.31 fold enrichment (6-mer frequency, TF over GST control); in the experiment with EHF, 1.25 fold enrichment (6-mer frequency, TF over GST control). In addition, the binding signal with SPI1 is 1.38 fold enrichment (6-mer frequency, TF over GST control); in the experiment with SPIB, 1.19 fold enrichment (6-mer frequency, TF over GST control); with ELK3, 1.21 fold enrichment (6-mer frequency, TF over GST control).
Consider TGACGC, for which the binding signal was 1.1 fold enrichment (6-mer frequency, TF over GST control) in the experiment with FLI1; 1.22 fold enrichment (6-mer frequency, TF over GST control) with ELK1; 1.15 fold enrichment (6-mer frequency, TF over GST control) with GABPA; 1.13 fold enrichment (6-mer frequency, TF over GST control) in the experiment with ERG; 1.3 fold enrichment (6-mer frequency, TF over GST control) in the experiment with ELF1; 1.21 fold enrichment (6-mer frequency, TF over GST control) in the experiment with EHF. In addition, the binding signal in the experiment with SPI1 is 1.15 fold enrichment (6-mer frequency, TF over GST control); with SPIB, 1.24 fold enrichment (6-mer frequency, TF over GST control); with ELK3, 1.1 fold enrichment (6-mer frequency, TF over GST control).
On to CCTCTG, for which the binding signal is 1.57 fold enrichment (6-mer frequency, TF over GST control) with FLI1; 1.75 fold enrichment (6-mer frequency, TF over GST control) in the experiment with ELK1; 1.63 fold enrichment (6-mer frequency, TF over GST control) with GABPA; 1.62 fold enrichment (6-mer frequency, TF over GST control) with ERG; 1.65 fold enrichment (6-mer frequency, TF over GST control) in the experiment with ELF1; 1.67 fold enrichment (6-mer frequency, TF over GST control) with EHF. Moreover, the binding signal with SPI1 is 1.63 fold enrichment (6-mer frequency, TF over GST control); with SPIB, 1.6 fold enrichment (6-mer frequency, TF over GST control); in the experiment with ELK3, 1.58 fold enrichment (6-mer frequency, TF over GST control).
